OTUD3 block: human OTUD3 deubiquitinase inhibition; inhibition, % at 25 µM; actives 0.7% (n = 47,000); AID 1645858; Q5T2D3; purified OTUD3, Ub-rhodamine fluorescence, 2 h
USP28 inh: inhibitors of human USP28 deubiquitinase; Q96RU2; purified USP28, Ub-rhodamine cleavage fluorescence, 30 min; inhibition, % at 25 µM; actives 3% (n = 47,000); AID 1645857
Target sequence (Q96RU2 whole entry, looked up): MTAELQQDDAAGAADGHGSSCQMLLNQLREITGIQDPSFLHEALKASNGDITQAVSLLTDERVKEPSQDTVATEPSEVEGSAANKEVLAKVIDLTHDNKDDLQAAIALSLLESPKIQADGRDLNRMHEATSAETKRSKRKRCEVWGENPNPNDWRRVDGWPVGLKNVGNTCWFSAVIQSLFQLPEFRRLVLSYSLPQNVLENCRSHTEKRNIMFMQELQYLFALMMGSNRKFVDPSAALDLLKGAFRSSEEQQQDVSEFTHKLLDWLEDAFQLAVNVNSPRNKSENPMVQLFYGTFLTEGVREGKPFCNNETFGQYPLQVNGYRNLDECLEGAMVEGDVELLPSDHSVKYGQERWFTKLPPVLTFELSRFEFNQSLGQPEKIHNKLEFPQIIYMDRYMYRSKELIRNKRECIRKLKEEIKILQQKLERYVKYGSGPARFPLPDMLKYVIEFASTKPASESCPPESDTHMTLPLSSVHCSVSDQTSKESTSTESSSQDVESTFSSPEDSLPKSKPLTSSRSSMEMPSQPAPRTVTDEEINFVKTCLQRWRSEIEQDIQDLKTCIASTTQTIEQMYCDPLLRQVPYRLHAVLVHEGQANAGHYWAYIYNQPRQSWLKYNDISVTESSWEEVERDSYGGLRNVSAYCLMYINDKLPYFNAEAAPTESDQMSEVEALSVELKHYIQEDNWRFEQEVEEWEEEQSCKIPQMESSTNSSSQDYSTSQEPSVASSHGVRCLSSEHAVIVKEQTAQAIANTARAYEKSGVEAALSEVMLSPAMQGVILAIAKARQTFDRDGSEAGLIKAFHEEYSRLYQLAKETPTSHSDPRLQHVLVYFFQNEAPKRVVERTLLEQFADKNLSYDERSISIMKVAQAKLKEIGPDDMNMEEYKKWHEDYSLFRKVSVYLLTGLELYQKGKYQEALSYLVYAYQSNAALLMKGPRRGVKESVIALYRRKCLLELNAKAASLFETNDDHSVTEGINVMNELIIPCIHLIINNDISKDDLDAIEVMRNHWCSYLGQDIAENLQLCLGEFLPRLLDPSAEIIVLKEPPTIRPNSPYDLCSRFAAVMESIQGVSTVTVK
USP30 block: inhibitors of human USP30 deubiquitinase. Q70CQ3. purified USP30, Ub-rhodamine cleavage fluorescence. inhibition, % at 25 µM. actives 5.3% (n = 47,000)
USP17 block: blocks human USP17 ubiquitin-rhodamine cleavage | purified USP17, Ub-rhodamine cleavage fluorescence, 3 h | inhibition, % at 50 µM | actives 6.5% (n = 47,000)
An asterisk follows results filed as active. A selection: hits, their analogues and other compounds. The true share with any hit is near 12%. No stated cut-off is given here; in the data, active means inhibition above about 30%; inactive means the rest.

For COc1ccc(C(=O)COC(=O)/C=C/c2ccc(S(=O)(=O)Nc3cccc(S(N)(=O)=O)c3)cc2)cc1 the results were OTUD3 block 4, USP28 inh 43*, USP30 block 22 and USP17 block 10.
`O=C(NCc1ccccn1)C1CCN(c2cncnc2N2CCCCC2)CC1` gave OTUD3 block -11, USP28 inh 41*, USP30 block -29 and USP17 block -16.
Screening Fc1ccc(CSc2nnc(-c3ccccn3)n2Cc2ccco2)cc1 returned OTUD3 block 4, USP28 inh 56*, USP30 block 23 and USP17 block 1.
COc1ccccc1NC(=O)c1ccc(-c2csc(C)n2)cc1 was read as OTUD3 block 2 and USP17 block 41*.
Screening O=C1CO[C@H]2CN(c3cnccn3)C[C@@H]2N1C1CCOCC1 returned OTUD3 block 12, USP28 inh 8, USP30 block 13 and USP17 block 8.
For CC(C)N1CCc2c(sc(NC(=O)CSc3ccc(F)cc3)c2C(N)=O)C1 the results were OTUD3 block -3, USP28 inh 6, USP30 block -3 and USP17 block -8.
COc1cc(C2c3[nH]c4ccccc4c3C[C@@H]3C(=O)N(C4CCCCC4)CC(=O)N23)cc(OC)c1OC (some centres undefined) was read as OTUD3 block -5, USP28 inh -21, USP30 block -28 and USP17 block -4.
`COc1cccc(CNC(=O)c2[nH]nc3c2CCc2ccccc2-3)c1` gave OTUD3 block 10, USP28 inh 24, USP30 block 7 and USP17 block 12.
For CCN(C(=O)C(c1ccccc1)c1ccccc1)C(C)C(=O)Nc1ccc(C)cc1 (centres undefined) the results were OTUD3 block 9, USP28 inh 2, USP30 block 16 and USP17 block 0.
Screening CCc1ccc(CN(C)C(=O)c2ccc(NS(=O)(=O)c3ccc(F)c(F)c3)cc2)cc1 returned OTUD3 block 9, USP28 inh 24, USP30 block 41* and USP17 block 27.
COc1ccccc1CNC(=O)C1c2ccccc2C(=O)N1Cc1ccc(C)cc1 (centres undefined) was read as OTUD3 block 52*, USP28 inh 9, USP30 block 86* and USP17 block 75*.
Cc1noc(-c2cccc(=O)n2CC(=O)Nc2ccc(C)c(F)c2)n1 was read as OTUD3 block 15, USP28 inh 9, USP30 block 31* and USP17 block 9.
`N#Cc1c(Nc2ccccc2)sc(C(=O)c2ccccc2)c1-n1cccc1` gave OTUD3 block -9, USP28 inh -7, USP30 block -38 and USP17 block -8.
Screening COc1ccc(NC(=O)CSc2n[nH]c(C(C)C)n2)c(OC)c1 returned OTUD3 block -7, USP28 inh -11, USP30 block 2 and USP17 block -7.
O=C(Nc1ccc(OCC(=O)N2CCOCC2)cc1)c1ccc2c(c1)OCO2 was read as OTUD3 block 14, USP28 inh 37*, USP30 block 24 and USP17 block 15.
`Cn1c(SCC(=O)c2ccc(F)cc2)nnc1-c1cc2ccccc2o1` gave OTUD3 block 1, USP28 inh 12, USP30 block 88* and USP17 block 73*.
Screening Cc1nnc(Nc2ccc(C(=O)Nc3c(Cl)cccc3Cl)cc2)c2ccccc12 returned OTUD3 block -8, USP28 inh 0, USP30 block -36 and USP17 block -15.
`COc1ccc(-c2cn3c(-c4ccccc4)c(-c4ccccc4)nc3n2-c2ccccc2)cc1` gave OTUD3 block 24, USP28 inh 18, USP30 block 37* and USP17 block 48*.
Screening Cc1ccccc1NC(=O)Nc1cccc(-c2nnc(-c3ccccc3)o2)c1 returned OTUD3 block 10, USP28 inh 4, USP30 block 4 and USP17 block 3.
For Cc1nc(-c2ccccc2)sc1C(=O)CSc1cccc(Cl)c1Cl the results were OTUD3 block 15, USP28 inh -1, USP30 block 36* and USP17 block 14.
Cc1cccc(C(=O)NC(Cc2ccccc2)c2nc3ccccc3[nH]2)c1 (centres undefined) was read as OTUD3 block 0, USP28 inh -1, USP30 block 13 and USP17 block 22.
O=C(CNCc1cccc(Cl)c1)N1CCc2ccccc2C1 was read as OTUD3 block 3, USP28 inh 7, USP30 block 3 and USP17 block 46*.
For CC(/C=C/C=C/C=C/C=C/C(O)=C1C(=O)C(CCC(=O)O)N(C)C1=O)=C\C(C)C(O[C@H]1CC(O)[C@H](O)C(C)O1)C(C)C (some centres undefined) the results were OTUD3 block -122, USP28 inh -103, USP30 block inactive and USP17 block -101.

High-throughput results: PubChem, Buhrlage Lab, Dana-Farber Cancer Institute and Novartis Institutes for BioMedical Research (Cambridge, Mass)
